Methyltransferases = Primary Screen for Target Class Profiling of Small Molecule Inhibitors of Methyltransferases; calls only at 40 µM; 25,000 tested, 3.9% active; purified enzyme, MTase-Glo SAH luminescence; active compounds read low; call rule not given here
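Each enzyme was assayed with SAM and its substrate. SAH formation detected by MTase-Glo luminescence; single-point 40 uM screen[…].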
MTase-Glo counter = counter-screen for methyltransferase inhibitors: coupling enzymes without methyltransferase; 180 tested, 6% active; MTase-Glo coupled enzymes, SAH conversion luminescence, no MTase; shares compounds with Methyltransferases; Potency, µM (highest dose often 57.3 µM), inactives show top-dose activity change, negative = inhibition, most hits filed as inhibitors; active = well fitted inhibition curve with a large enough effect; note: potency is the fitted concentration of half-maximal effect
Starred values were filed as active, the others as inactive; i = inactive; + = active, no number; [ ] = another dose, or the depositor's remark. Many of the other results were omitted from the sample, so hits are more common in it than they were. % is set by controls: 0 for no effect and ±100 for the full control effect.

SMILES	Methyltransferases	others
COc1ccc(-n2c(=O)[nH]c3cccnc32)cc1OC	i
C#Cc1cccc(Nc2nc3cc(C(=O)O)ccc3c3cncnc23)c1	i
CCOc1ccc(CNS(=O)(=O)c2cc3[nH]c(=O)[nH]c3cc2C)cc1OC	i
CCNc1nccc(N2CCC(CC(=O)N3CCN(c4ccccc4F)CC3)CC2)n1	+	MTase-Glo counter=2.9%
COc1cccc2c1OCCCN(c1cc(C3CC(O)C3)nc(N)n1)C2 (stereo not given)	+	MTase-Glo counter=-1.9%
CN1C(=O)c2cc(C(=O)NCc3ccccc3)nn2CC1(C)C(=O)NC1CCCCCC1 (stereo not given)	i
CC(C)Cn1c(=O)c2ccc(C(=O)NC3CCCC3)cc2n2c(=O)n(CC(=O)NC3CCCCC3)nc12	i
COc1ccc(-c2cc3n(n2)CC(C)(C(=O)NCc2ccccc2OC)N(c2cc(C)ccc2C)C3=O)cc1 (stereo not given)	i
CCOC(=O)c1cc2n(n1)CC(C)(C(=O)NC1CCCCCC1)N(Cc1ccc(CC)cc1)C2=O (stereo not given)	i
CC1CCN(CC2CCCN(C(=O)NC3CCCCC3)CC2)CC1 (stereo not given)	i
CCc1ccccc1N1C(=O)c2c(C(=O)OC)ncn2CC1(C)C(=O)NCCCOC(C)C (stereo not given)	i
O=C(c1ccc(C(F)(F)F)cc1)N1CCCC(C(=O)N2CCC(c3nc4ccncc4[nH]3)CC2)C1 (stereo not given)	+	MTase-Glo counter=1.6%
CCCCCOc1ccc2c(-c3ccccc3)cc(=O)oc2c1	i
CCCn1c(=O)c2ccc(C(=O)NC(C)C)cc2n2c(=O)n(CC(=O)Nc3ccc(F)cc3)nc12	i
CCOc1cccc(NC(=O)c2ccc(N3CCCC3)c(C(F)(F)F)c2)c1	i
CCCN1C(=O)c2c(C(=O)NCc3ccccc3F)ncn2CC1(C)C(=O)NC1CCCC1 (stereo not given)	i
CC1(C)CC[C@]2(C(=O)O[C@@H]3O[C@H](CO)[C@@H](O)[C@H](O)[C@H]3O)CC[C@]3(C)C(=CCC4[C@@]5(C)C[C@@H](O)[C@H](O)C(C)(C)C5[C@H](O)C[C@]43C)[C@@H]2[C@@H]1O (stereo not given in full)	i
CC(C)CCn1c(=O)c2ccccc2n2c(SCC(=O)Nc3ccc4c(c3)OCO4)nnc12	i
COc1ccc(-c2cc3nc4c(c(=O)n3[nH]2)CN(C(=O)CN(C)S(=O)(=O)c2cnc[nH]2)CC4)cc1	+	MTase-Glo counter=-5.6%
COc1ccc(OC)c(CNC(=O)Cn2ccc3cc(S(=O)(=O)N4CCCC4)ccc32)c1	i
Cc1ccc([C@@H]2CN(c3cc(N4CCC(O)CC4)ncn3)C[C@H]2N(C)C)cc1	+	MTase-Glo counter=-3.1%
CC(C)CCn1c(=O)c2ccc(C(=O)NC3CCCC3)cc2n2c(SCC(=O)c3ccccc3)nnc12	i
O=C(CCn1ccc2cc(S(=O)(=O)N3CCCC3)ccc21)NCc1cccs1	i
CN1CCN(C)c2cnc(-c3cnn(Cc4ccccc4)c3)cc2C1	+	MTase-Glo counter=4.3%[85.7 µM]
CC(C)CNc1ccc2c(n1)C(C)(C(=O)NCc1cccnc1)CN(Cc1ccccc1)C2 (stereo not given)	i
SMILES	Methyltransferases	others
Fc1cccc(-c2nnn3c2nc(N2CCOCC2)c2cc(Cl)ccc23)c1	i
CCc1cc2c(cc3n2CC(C)(C(=O)NC2CCC(C)CC2)N(CCN2CCOCC2)C3=O)s1 (stereo not given)	i
COCCN1C(=O)c2cc3sccc3n2CC1(C)C(=O)NC1CCCCC1C (stereo not given)	i
N#Cc1ccccc1-c1cc2c(ccn2Cc2ccncc2)c(N2CCOCC2)n1	+	MTase-Glo counter=3.7%[85.7 µM]
C=C1C(=O)O[C@H]2[C@H]1[C@@H](OC(=O)C(C)CO)C[C@@]1(C)[C@H](O)CCC(=O)[C@H]21 (stereo not given in full)	i
CCC1Oc2ccc(NS(=O)(=O)c3ccc(Cl)cc3)cc2CN(Cc2ccc(F)cc2)C1=O (stereo not given)	+	MTase-Glo counter=-7.6%
CCOC(=O)CNC(=O)C1(C)Cn2nc(-c3ccc(OC)cc3)cc2C(=O)N1C (stereo not given)	i
O=C1CN(Cc2cccc(C(F)(F)F)c2)S(=O)(=O)c2ccccc2N1Cc1ccc(Cl)cc1	i
C=Cc1ccc(Cn2nc3n(CCC(C)C)c(=O)c4ccccc4n3c2=O)cc1	i
COc1ccc(-c2cc3n(n2)CC(C)(C(=O)NCc2ccccc2OC)N(c2ccc(C)c(C)c2)C3=O)cc1 (stereo not given)	i
Fc1cccc(Nc2ncc(-c3cncnc3)c3c2OCC3)c1	i
Cc1c(NC(=O)c2ccc(C(C)(C)C)cc2)cccc1-c1cn(C)c(=O)c(Nc2ccc(C(=O)N3CCOCC3)cc2)n1	i
CN1C(=O)c2cc(C(=O)NC3CCCCC3)nn2CC1(C)C(=O)NCc1ccccc1 (stereo not given)	i
O=C(Cn1ccc2cc(S(=O)(=O)N3CCCCC3)ccc21)NCCc1ccccc1	i
COc1ccc(OC)c(CN2CCNc3cc(-c4ccnc(C)c4)ncc3C2)c1	+	MTase-Glo counter=4.5%[85.7 µM]
CC(C)CCn1c(=O)c2ccc(C(=O)NCC(C)C)cc2n2c(=O)n(Cc3ccc(Cl)cc3)nc12	i

Source: PubChem BioAssay (National Center for Advancing Translational Sciences (NCATS))
